Counter-ions that a name gives are not always drawn.
System: U-2932
Assay: growth inhibition by drug alone (1 - RLU/untreated control) (fraction); higher = stronger inhibition
Details: 177Lu-lilotomab satetraxetan 0 ug/ml
Protocol: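 U-2932 ABC-DLBCL cells were pretreated or not for 18 h with 1 ug/ml 177Lu-lilotomab satetraxetan (600 MBq/mg), washed and seeded (3000 cells/well) on 384-well plates pre-printed with the Selleck Cambridge Cancer Compound library. Viability was read by RealTime-Glo luminescence on days 3-6 after seeding. Effect = 1 - RLU/mean RLU of the 48 untreated no-drug control wells per plate; Bliss score = (M-E)/(1-Fa), with E the expected Bliss-additive effect.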

Compound | growth inhibition by drug alone (10 nM, time (day): 3) | growth inhibition by drug alone (10 nM, time (day): 4) | growth inhibition by drug alone (10 nM, time (day): 5) | growth inhibition by drug alone (10 nM, time (day): 6) | growth inhibition by drug alone (1000 nM, time (day): 3) | growth inhibition by drug alone (1000 nM, time (day): 4) | growth inhibition by drug alone (1000 nM, time (day): 5) | growth inhibition by drug alone (1000 nM, time (day): 6)
Cc1ccc([N+](=O)[O-])cc1S(=O)(=O)N(C)/N=C/c1cnc2ccc(Br)cn12 | 0.343 | 0.311 | 0.248 | 0.226 | 0.963 | 0.969 | 0.976 | 0.979
CCOC(=O)C1=C[C@]2(CC)CCCN3CCc4c(n1c1ccccc41)[C@@H]32 [Vinpocetine (Cavinton)] | -0.0944 | -0.0619 | -0.0289 | 0.127 | 0.0303 | 0.0355 | 0.0149 | 0.00297
COc1ccc(CCN2CCN(CCCc3ccccc3)CC2)cc1OC | 0.0269 | -0.00972 | -0.0184 | -0.287 | -0.032 | -0.091 | -0.153 | -0.298
NC(=O)Nc1sc(-c2ccc(F)cc2)cc1C(N)=O | 0.0734 | 0.0553 | 0.0297 | -0.262 | 0.197 | 0.229 | 0.176 | 0.239
COc1cccc2c1C(=O)c1c(O)c3c(c(O)c1C2=O)C[C@@](O)(C(=O)CO)C[C@@H]3O[C@H]1C[C@H](N)[C@@H](O)[C@H](C)O1 [Epirubicin Hydrochloride] | 0.0435 | 0.0793 | 0.0717 | 0.093 | 0.943 | 0.964 | 0.975 | 0.98
